This is a sample that favours compounds with a hit; in the whole collection about 4% have one here.
Rv3671c inh – inhibitors of M. tuberculosis serine protease Rv3671c; P9WHR9; inhibition, % at 5.96 µM; 320,000 compounds, 0.048% hits; in the data active means inhibition above about 38%;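 further: extracellular domain of Rv3671c used as enzyme; 0% = enzyme with DMSO and 100% = no enzyme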
Target sequence (P9WHR9 whole entry, looked up, the tested form may be a part): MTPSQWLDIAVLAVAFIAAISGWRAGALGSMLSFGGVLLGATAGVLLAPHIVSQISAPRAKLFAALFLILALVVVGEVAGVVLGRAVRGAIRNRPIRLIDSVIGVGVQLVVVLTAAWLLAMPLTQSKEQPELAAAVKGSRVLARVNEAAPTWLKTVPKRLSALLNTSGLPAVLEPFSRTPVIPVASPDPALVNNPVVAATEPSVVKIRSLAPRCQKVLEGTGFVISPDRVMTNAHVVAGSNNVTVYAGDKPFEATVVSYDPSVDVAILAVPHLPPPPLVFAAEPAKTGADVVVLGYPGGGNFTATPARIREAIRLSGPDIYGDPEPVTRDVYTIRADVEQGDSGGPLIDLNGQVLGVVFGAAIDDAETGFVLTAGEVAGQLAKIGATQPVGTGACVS
FBA Mtb inh – Mtb fructose-bisphosphate aldolase inhibition. P9WQA3. purified M. tuberculosis FBA, fluorescence read-out. inhibition, % at 1 µM. 360,000 compounds, 2.3% hits;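 further: 0% = vehicle and 100% = reference inhibitor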
Mtb UGM inh – inhibitors of M. tuberculosis UDP-galactopyranose mutase; purified UGM, fluorescence polarization probe displacement; 320,000 compounds, 0.06% hits; AID 504406; inhibition, % at 10 µM; P9WIQ1; in the data active means inhibition above about 10%, passing the limit was not always enough
Mtb betalactam – beta-lactam sensitization of Mtb H37Rv; M. tuberculosis H37Rv growth with meropenem, percent inhibition; inhibition, % at 25 µM; 330,000 compounds, 0.27% hits; AID 434955; call rule not given here;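 further: growth measured after seven days incubation then overnight dye step; 0% = bacteria only wells and 100% = bacteria with antibiotic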
GDH-TPI counter-1 – GDH-TPI coupled enzyme inhibition counter-screen; inhibition, % at 4.8 µM; GDH-TPI coupled enzyme counterscreen, NADH absorbance; 360,000 compounds, 1.2% hits; AID 588335; in the data active means inhibition above about 30%;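 further: 0% = DMSO wells and 100% = wells lacking the enzyme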
RecA intein inh – blocks M. tuberculosis RecA intein splicing. 290,000 compounds, 0.75% hits. inhibition, % (concentration not given with the values). cell-free RecA intein splicing, fluorescence; in the data active means inhibition above about 30%;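 further: 0% = vehicle wells and 100% = reference inhibitor control wells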
Mtb FBA confirm – confirmation of M. tuberculosis fructose-bisphosphate aldolase inhibitors. inhibition, % at 1 µM. shares compounds with FBA Mtb inh. purified M. tuberculosis FBA, fluorescence read-out. 5,600 compounds, 78% hits. AID 651616;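 further: 0% = vehicle wells and 100% = reference inhibitor wells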
GDH-TPI counter-2 – inhibits GDH-TPI coupling enzymes, flagging Mtb FBA hits. 5,600 compounds, 81% hits. GDH-TPI coupled enzyme counterscreen, fluorescence. inhibition, % at 1 µM. shares compounds with FBA Mtb inh; in the data active means inhibition above about 10%
Active calls of the source: *; . = not tested or not shown; + = active, no number. Unless noted, no stated cut-off is given here; in the data, active means inhibition above about 27%; inactive means the rest.

SMILES	Rv3671c inh	FBA Mtb inh	Mtb UGM inh	Mtb betalactam	GDH-TPI counter-1	RecA intein inh	Mtb FBA confirm	GDH-TPI counter-2
CCCNC(=O)C1(C)CCN(Cc2ccc3ccccc3c2Br)C1 (centres undefined)	.	-0.8	.	.	7.4	.	.	.
CCc1cc2ccc(C)cc2nc1SCC(=O)Nc1cc(OC)c(OC)cc1C(=O)O	-1.0	47.1*	0.5	0.5	12.2	-7.0	-10.7	-8.9
Fc1ccc(-c2csc(N3CCC(c4ccccc4)C3)n2)cc1 (centres undefined)	2.8	2.5	-1.3	55.4	-2.6	0.9	.	.
NC(=O)c1c(NC(=O)C(=O)N2CCOCC2)sc2c1CCC2	-4.1	33.5*	-1.2	-4.8	19.7	-5.1	117.1*	89.0*
CCn1ncc([N+](=O)[O-])c1C(=O)N1CCc2ccccc2C1	-1.2	2.5	1.1	2.8	0.0	1.7	.	.
CNc1nc(-c2ccccc2)c2sccc2n1	.	78.0*	.	.	17.3	.	8.0	-3.8
NC(=O)c1ccc2c(=O)n3c(-c4cc(Cl)c(N)c(Cl)c4)csc3nc2c1	-14.4	2.6	-2.2	-2.6	10.8	1.8	.	.
O=C(NCCC1CCCCN1S(=O)(=O)c1cccs1)C(=O)NCc1ccccc1 (centres undefined)	-5.1	-1.3	.	-9.0	-6.5	-0.6	.	.
O=C(NCc1ccc(F)cc1)C(c1ccccc1)c1ccccc1	-6.7	0.9	2.1	4.8	6.0	1.8	.	.
NS(=O)(=O)c1cccc(NC(=O)CSc2nc3nc(-c4cccs4)cc(C(F)(F)F)c3c(=O)[nH]2)c1	-43.6	32.8*	0.8	-11.5	22.2	0.6	172.7*	119.0*
O=C(Nc1ccc2ccccc2c1)N1CCN(c2ncccc2C(F)(F)F)CC1	-8.0	36.5*	0.0	0.8	-2.5	2.8	-9.2	-5.4
O=C(COc1ccc2c3c(c(=O)oc2c1)CCCC3)NCCCN1CCCC1=O	0.3	62.4*	-2.1	0.5	13.7	-2.0	92.5*	78.7*
O=C(CCS(=O)(=O)c1ccccc1)Nc1ccc2c(c1)C(=O)NC2=O	-7.1	50.4*	-0.6	-4.0	0.6	-1.8	+	+
Cc1nc2c(C(=O)N3CCC4(CC3)OCCO4)cnn2c(C)c1Cc1cccc(Cl)c1	0.3	31.5*	0.2	-9.2	-5.6	2.9	+	191.5*
O=C(CO)N/N=C/c1cccc(Cl)c1Cl	5.2	1.4	.	5.2	-1.8	0.5	.	.
COc1cc(Cl)c(C)cc1NC(=O)CC1CCCC1	-0.6	-1.8	-3.6	5.1	0.7	.	.	.
Cc1c(OCC(=O)NC2CC(C)(C)NC(C)(C)C2)ccc2c3c(c(=O)oc12)CCC3	-3.5	31.7*	1.0	1.3	13.9	0.2	43.5*	34.7*
COc1ccc2nc(/C=N/NC(=O)[C@H](CCSC)NC(=O)OC(C)(C)C)ccc2c1	9.0	60.2*	-2.5	-0.6	32.1*	-1.9	53.1*	56.0*
CCOc1ccc(Oc2c(C)oc3cc(O)ccc3c2=O)cc1	-7.6	43.8*	-1.5	3.1	9.1	-3.5	+	159.7*
O=C(/C=C/c1ccco1)Nc1ccc(-c2nc3ccccc3[nH]2)cc1	-61.1	4.6	-3.1	-5.2	9.3	6.5	.	.
Cc1nn(CCCC(=O)NCCc2ccccc2)c(=O)c2nccn12	6.9	-1.1	0.3	-1.9	4.8	-4.4	.	.
Cc1ccc(C(=O)Nc2ccc(S(=O)(=O)NC3=NCCCCC3)cc2)cc1S(=O)(=O)N1CCOCC1	3.5	0.4	-1.2	1.4	-8.0	.	.	.
COc1ccc(-c2coc3cc(O)ccc3c2=O)cc1	-4.0	34.8*	-0.5	0.4	22.3	-1.7	120.7*	93.9*
Cc1occc1C(=O)N/N=C/C(Br)=C/c1ccccc1	16.9	-2.9	-2.5	11.5	11.5	3.4	.	.
COc1ccccc1NC(=O)CSc1nc2c(sc3ccccc32)c(=O)n1CCN(C)C	-6.1	51.1*	1.4	-7.0	21.9	35.4*	75.6*	60.2*
SMILES	Rv3671c inh	FBA Mtb inh	Mtb UGM inh	Mtb betalactam	GDH-TPI counter-1	RecA intein inh	Mtb FBA confirm	GDH-TPI counter-2
CCN1C(=O)[C@H]2[C@@H](c3ccc(-c4ccc(F)cc4)c(OC)c3)N[C@@](C)(C(=O)OC)[C@H]2C1=O	-5.6	15.5	0.5	-2.9	16.4	3.4	.	.
Cc1ccc2[nH]c(=O)c3cc(C(=O)NC(C)C)sc3c2c1	-19.8	73.5*	-2.4	7.7	19.1	-3.2	84.5*	68.0*
COC(CNC(=O)c1cnn2c(C)c(Cc3ccccc3)c(C)nc12)OC	-2.8	78.2*	0.2	-9.2	9.6	-3.7	1.9	-4.5
CCOc1ccc2nc(NCCNC(=O)CC)c(C#N)cc2c1	-7.0	43.2*	-2.0	-1.7	-2.2	-415.3	104.6*	114.4*
COc1cc(/C=C2/NC(=O)N(Cc3ccccc3F)C2=O)cc(OC)c1O	-2.4	0.7	1.8	-0.7	11.3	.	.	.
CCOc1ccc(S(=O)(=O)Nc2ccccc2C(=O)NCC2CCCO2)cc1 (centres undefined)	-6.2	31.0*	3.8	-9.3	-2.0	-1.0	148.2*	108.1*
CCOC(=O)[C@@H]1[C@H]2COc3ccc(Br)cc3[C@H]2N2C(=O)N(c3ccc(C)cc3)C(=O)[C@]12C	-7.3	2.0	-1.7	-0.6	-1.2	10.7	.	.
CCOC(=O)C1=C(Cc2ccc(F)cc2)C(=O)c2ccccc2C1=O	-40.4	-1.4	-7.4	22.6	2.1	7.8	.	.
CCc1cccc(NC(=O)CNC(=O)N2CC(=O)Nc3ccccc32)c1	6.5	-0.4	1.3	3.5	5.2	0.9	.	.
Cc1onc(-c2ccccc2)c1C(=O)N/N=C/c1c(F)cccc1Cl	1.4	-0.5	-1.3	-1.3	-4.1	.	.	.
CCCc1cc(=O)oc2cc(C)cc(OC(C)C(=O)NCCN3CCOCC3)c12 (centres undefined)	-6.6	61.2*	0.6	-5.4	13.4	-1.8	54.2*	43.0*
COC(=O)CCNC(=O)c1nn(Cc2ccccc2)c(=O)c2ccccc12	-7.4	-0.5	0.4	-8.2	5.9	1.1	.	.
COc1ccc(-c2oc3ccc(N4CCOCC4)cc3c2/C=C/c2ccc(OC)c(OC)c2)cc1	-2.2	36.2*	1.0	26.1	39.9*	-5.2	+	175.7*
CCN(CC)CCN(Cc1cc2cc3c(cc2[nH]c1=O)OCO3)C(=S)NC	-2.9	101.5*	0.0	1.3	23.4	.	64.2*	54.9*
CCN(CC)C(=O)CSc1nc2c(sc(=S)n2-c2ccccc2)c(=O)n1-c1ccccc1OC	.	-1.3	.	.	15.2	-105.6	.	.
CCOc1ccc2oc(C(=O)OCC(=O)NC3CC3)c(C)c2c1	5.0	40.1*	2.2	-6.7	2.9	0.3	62.0*	47.2*
CN(C(=O)COC(=O)c1cc(=O)[nH]c2ccccc12)c1ccccc1	1.0	10.5	3.3	-0.7	15.5	.	.	.
